This is a sample that favours compounds with a hit; in the whole collection about 1.8% have one here.
PABP1 MLLE inh – inhibitors of PABP1 MLLE–PAM2 peptide binding, primary screen, biochemical, fluorescence polarization, FITC-PAM2, GST-MLLE; Polyadenylate-binding protein 1 (Homo sapiens), P11940; inhibition, % at 20 µM; actives 0.36% (n = 360,000); AID 588489, 2011; in the data active means inhibition above about 35%, passing the limit was not always enough
MEX-5 binding – MEX-5 zinc finger RNA-binding disruptors – biochemical, C. elegans, fluorescence polarization, MLPCN library, primary screen. Zinc finger protein mex-5 (Caenorhabditis elegans), Q9XUB2. MEX-5/FITC-TCR2 RNA binding; active compounds read low. activity score (negative = inhibition of binding), % at 10 µM. actives 0.38% (n = 300,000);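 active means inhibition past about -25% in most replicates, and total fluorescence under double the plate's negative control median, limit read from the data; inconclusive means replicates evenly split on the limit, or fluorescence at least double controls; inactive means too little inhibition in most replicates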
Target sequence (Q9XUB2 whole entry, looked up): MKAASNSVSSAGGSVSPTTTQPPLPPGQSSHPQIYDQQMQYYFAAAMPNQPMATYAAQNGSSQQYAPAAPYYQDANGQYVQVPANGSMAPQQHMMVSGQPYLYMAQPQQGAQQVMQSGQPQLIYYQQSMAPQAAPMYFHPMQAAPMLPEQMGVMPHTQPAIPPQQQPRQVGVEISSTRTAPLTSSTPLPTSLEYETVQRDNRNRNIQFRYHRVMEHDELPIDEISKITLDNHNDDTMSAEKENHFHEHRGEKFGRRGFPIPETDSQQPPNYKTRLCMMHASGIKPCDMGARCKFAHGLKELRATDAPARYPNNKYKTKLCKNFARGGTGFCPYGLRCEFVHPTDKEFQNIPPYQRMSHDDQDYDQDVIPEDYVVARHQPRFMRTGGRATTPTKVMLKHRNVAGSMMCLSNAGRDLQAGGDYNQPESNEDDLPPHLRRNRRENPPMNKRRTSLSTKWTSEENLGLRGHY
EBV gp42 block – Epstein-Barr virus gp42 inhibitors, primary screen, biochemical, uHTS, fluorescence polarization | inhibition, % (tested at 21.74 µM) | AID 1085, 2008 | actives 0.42% (n = 220,000) | Fluorescence polarization binding assay, mP read-out | Glycoprotein 42 (Epstein-Barr virus (strain AG876)), Q1HVG2; in the data active means inhibition above about 50%
eIF4H FP inh – human eIF4H binding inhibitors, primary screen, translation initiation inhibitor project, biochemical, uHTS, fluorescence polarization | Eukaryotic translation initiation factor 4H (Homo sapiens), Q15056 | eIF4H fluorescence polarization binding assay | inhibition, % at 35 µM | actives 0.94% (n = 290,000);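 further: calls also rest on retests at 20 µM and on dose response follow-up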
PABP FP inh – PABP poly(A) RNA binding inhibitors, primary screen, biochemical, fluorescence polarization, uHTS. calls only at 35 µM. actives 1% (n = 290,000). Polyadenylate-binding protein 1 (Homo sapiens), P11940. AID 2014, 2009;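 further: calls also rest on retests at 20 µM and on dose response follow-up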
Numbers stand for hits; n = inactive; u = inconclusive; x = not tested or not shown; + = active, no number. Unless noted, how the calls were made is not given here.

SMILES | PABP1 MLLE inh | MEX-5 binding | EBV gp42 block | eIF4H FP inh | PABP FP inh
CC1c2ccccc2-n2nncc2CN1C (stereo not drawn) | n | x | x | x | x
CN1C(=O)C(=Cc2cn(CC#N)c3ccccc23)C(=O)N(C)C1=O | n | n | x | u | u
CC(C)(C)N1C(=O)NC(=O)/C(=C\c2ccc3c(c2)CCN3CCCCl)C1=O | n | n | n | n | +
CCc1ccc(N2C(=O)NC(=O)/C(=C\c3cccn3CCOc3ccc(C(C)C)cc3)C2=O)cc1 | n | -36.1 | n | u | n
O=C1NC(=O)C(=Cc2cn(CCOc3ccc4c(c3)OCO4)c3ccccc23)C(=O)N1 | n | -55.4 | n | u | u
Cc1ccccc1-n1c(C)cc(/C=C2/C(=O)NC(=O)N(Cc3ccco3)C2=O)c1C | n | n | n | u | +
CC(C)(C)n1nnnc1C(CCc1ccccc1)N1CCC2(CC1)C(=O)NCN2c1ccccc1 (stereo not drawn) | n | x | x | x | x
O=C(/C=C/c1ccccc1)N1Cc2ccccc2-n2nncc2C1 | n | x | x | x | x
Cc1ccc(/C=C2\C(=O)NC(=S)N(c3cccc(F)c3)C2=O)o1 | n | n | x | n | +
CCN1C(=O)/C(=C/c2ccc3c(c2)CCN3CCCCl)C(=O)NC1=S | n | n | n | n | n
O=C1NC(=S)N(c2ccc(F)cc2)C(=O)/C1=C\c1ccoc1 | n | x | n | u | n
COc1ccc(C2=CC(c3ccc4c(c3)OCO4)c3c(c4ccccc4oc3=O)O2)cc1OC (stereo not drawn) | n | x | x | x | x
O=C1NC(=S)N(c2ccc(F)cc2)C(=O)/C1=C/c1ccco1 | x | -94.3 | x | n | n
Cc1cccc(C)c1-n1nnnc1C(c1cccc2ccccc12)N1CCC2(CC1)C(=O)NCN2c1ccccc1 (stereo not drawn) | n | x | x | x | x
COc1ccc(N2C(=O)/C(=C/c3ccc(C)o3)C(=O)NC2=S)cc1 | n | n | x | n | n
COC(=O)C1=C(c2ccc(F)cc2F)C[C@@H]2CC[C@H]1N2C(=O)NCCOc1ccc(OC)cc1 | n | x | x | x | x
COc1ccc(C(=O)C2CCCN(Cc3ccc(C)s3)C2)c(OC)c1 (stereo not drawn) | n | n | n | n | n
O=c1c2ccccc2[se]n1-c1ccccc1 | 37.3 | n | n | n | n
CN1C(=O)C(=Cc2cn(CC(=O)N3CCCC3)c3ccccc23)C(=O)N(C)C1=O | n | u | x | u | u
COC[C@H]1OC(=O)c2coc3c2[C@@]1(C)C1=C(C3=O)[C@@H]2CCC(=O)[C@@]2(C)C[C@H]1OC(C)=O | n | x | x | x | x
O=c1c2ccccc2nc(-c2ccccc2)n1-c1ccccc1 | n | n | n | n | n
Cn1cccc1/C=C1\C(=O)NC(=O)N(Cc2ccco2)C1=O | n | n | n | n | n
CCN(CCCl)c1cc(CN(C)C)cc(NC(=O)c2ccc(C(=O)Nc3cc(CN(C)C)cc(N(CC)CCCl)c3)cc2)c1 | n | x | x | x | x
O=C1NCN(c2ccccc2)C12CCN(C(c1ccnc3ccccc13)c1nnnn1-c1ccc3c(c1)OCCO3)CC2 (stereo not drawn) | n | x | x | x | x
N#CC(C#N)=Cc1ccc(C=C(C#N)C#N)cc1 | n | x | n | n | n
SMILES | PABP1 MLLE inh | MEX-5 binding | EBV gp42 block | eIF4H FP inh | PABP FP inh
COc1ccc(OC)c(N2C(=O)NC(=O)/C(=C/c3ccc([N+](=O)[O-])s3)C2=O)c1 | n | -42.0 | n | n | n
COc1ccc(OC)c(N2C(=O)/C(=C/c3ccco3)C(=O)NC2=S)c1 | x | n | x | 62.7 | +
O=C(O)Cn1cc(/C=C2\C(=O)NC(=O)N(c3ccc(Cl)cc3)C2=O)c2ccccc21 | n | u | x | u | u
CCCC[N+]12CCC(CC1)C(C(O)(c1ccccc1)c1ccccc1)C2 (stereo not drawn) | n | n | n | + | n
Cc1cccc(N2C(=O)NC(=O)/C(=C\C=C\c3ccco3)C2=O)c1 | n | n | n | u | u
COc1ccc(CC2=NCCc3cc(OC)c(OC)cc32)cc1OC | n | x | x | x | x
O=C(O)Cn1cc(C=C2C(=O)NC(=O)NC2=O)c2ccccc21 | n | n | x | u | +
CN1C(=O)C(=Cc2cn(CC(=O)N3CCCCC3)c3ccccc23)C(=O)N(C)C1=O | n | -35.8 | x | u | u
O=C(OCc1ccccc1)N1CCC2CC1c1cc(N3Cc4ccccc4-n4nncc4C3)ccc12 (stereo not drawn) | n | x | x | x | x
Cc1ccc(/C=C2\C(=O)NC(=O)N(CCc3ccc(F)cc3)C2=O)o1 | n | n | n | u | +
CCN1C(=O)/C(=C\c2ccc([N+](=O)[O-])s2)C(=O)NC1=S | x | x | n | 52.0 | +
CC(C)c1ccc(N2C(=O)NC(=O)/C(=C/c3cnc(-c4ccccc4)nc3)C2=O)cc1 | n | n | n | n | +
CCCCn1c(O)c(C(=O)/C=C/c2ccc3c(c2)OCO3)c(=O)[nH]c1=O | n | -36.2 | n | n | n
CC1(C(=O)O)CC12c1ccccc1-c1ccccc12 (stereo not drawn) | n | x | x | x | x
Cc1cccc(N2C(=O)NC(=O)/C(=C/c3ccc([N+](=O)[O-])o3)C2=O)c1 | x | x | n | 79.6 | +
C=CCn1cc(C=C2C(=O)NC(=O)NC2=O)c2ccccc21 | n | -37.3 | x | u | u
COc1ccc(OC)c(N2C(=O)CC(=O)NC2=O)c1 | n | n | x | n | n
CCOC(=O)c1cccc(C2=C(CNC(=O)c3nccs3)[C@H]3CC[C@@H](C2)N3Cc2ccccc2)c1 | n | x | x | x | x
CCC(c1nnnn1-c1ccc(OC)cc1)N1CCC2(CC1)C(=O)NCN2c1ccccc1 (stereo not drawn) | n | x | x | x | x
O=C1NC(=S)N(c2ccc(Cl)cc2)C(=O)/C1=C/N1CCN(C(=O)c2ccco2)CC1 | n | n | n | n | +
Cc1ccc(-n2c(C)cc(/C=C3/C(=O)NC(=O)N(Cc4ccco4)C3=O)c2C)cc1 | n | n | n | u | n
O=C(Cn1cc(C=C2C(=O)NC(=O)NC2=O)c2ccccc21)NCC1CCCO1 (stereo not drawn) | n | -36.3 | x | u | u
CCN(CC)C(=O)Cn1cc(/C=C2\C(=O)NC(=O)N(c3ccccc3F)C2=O)c2ccccc21 | n | -64.1 | x | n | n
COC(=O)C12CCc3c(ccc4cc(OC)ccc34)C1=CC(=O)C2 (stereo not drawn) | n | x | x | x | x
CN1C(=O)/C(=C/C=C/c2ccco2)C(=O)NC1=S | n | -79.5 | n | u | u
CN(C)c1ccc(/C=C2\C(=O)NC(=O)N(Cc3ccc(F)cc3)C2=O)cc1 | n | n | n | u | +
COc1ccc(N2C(=O)/C(=C/c3cc(C)n(-c4ccc(C)cn4)c3C)C(=O)NC2=S)c(OC)c1 | n | n | n | n | +
COc1ccc(/C=C2/C(=O)NC(=O)N(Cc3ccco3)C2=O)cc1 | x | -80.7 | n | u | u
CN1CC=C2C(C#N)=C(N)C(C#N)(C#N)C(c3ccncc3)C2C1 (stereo not drawn) | n | -47.0 | x | 121.5 | +

Compound activity as filed in PubChem.
